# Screens from PubChem BioAssay.
# CHT block: inhibitors of human choline transporter CHT; CHT-expressing cells, membrane potential dye, choline response; hits give low values; B-score at 10 µM; 310,000 tested, 0.86% active; AID 488975, 2010;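 active means B-score over 3 SD under the library average, and starting fluorescence ratio not unusually high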;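 further: choline stimulus applied at its EC90 after an EC20 pre-addition; B-score computed on integrated fluorescence ratio after choline addition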
# CHT PAM: CHT positive allosteric modulators, primary screen, cell-based, membrane potential dye, choline EC20; B-score at 10 µM; CHT-expressing cells; hits give high values; LV-AA mutant CHT in HEK293 cells; High affinity choline transporter 1 (Homo sapiens), Q9GZV3; 310,000 tested, 0.49% active;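 active means initial fluorescence not abnormally high and integrated response B-score, plate-corrected, over 3 SD above library mean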
# TMEM16A act: TMEM16A chloride channel activators or potentiators, primary screen, cell-based, HTS; Anoctamin-1 (Mus musculus), Q8BHY3; HEK293 TMEM16A/YFP-H148Q/I152L, iodide quench fluorescence; hits give low values; B-score at 10 µM; 340,000 tested, 0.3% active; AID 623877, 2012;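 active means fluorescence-ratio B-score plate-corrected deviation score at least 3 library SD below zero, with starting fluorescence score within 5 deviations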;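 further: channel opened by trigger with iodide after compound preincubation; score built on the fluorescence ratio of max minus min over baseline; more negative score means more quench and so TMEM16A activation or potentiation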
# ANO1 block: TMEM16A chloride channel inhibitors, primary screen, cell-based, HTS; HEK293 TMEM16A/YFP iodide influx fluorescence, ionomycin; normalized B-score (activity score, 25-100; higher = stronger inhibition) at 10 µM; Anoctamin-1 (Mus musculus), Q8BHY3; 310,000 tested, 1.2% active;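 active means ratio plate-corrected score three or more library SD toward inhibition, starting fluorescence score within five deviations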;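 further: score derived from kinetic fluorescence span divided by baseline fluorescence per well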
# * = called active by the depositor; i = inactive; x = not tested or not shown. Shown are actives, neighbours in structure and some others; about 2.3% of the full set was active somewhere.
SMILES,CHT block,CHT PAM,TMEM16A act,ANO1 block
O=C(Nc1cc(C(F)(F)F)cc(C(F)(F)F)c1)Nc1cnn(-c2ccc([N+](=O)[O-])cc2)c1C(F)(F)F,i,i,i,100*
C/C(=N\NC(=O)CN1CCN(c2ccc(F)cc2)CC1)c1ccco1,i,i,i,i
O=C(O)C1CC=CCC1C(=O)NCc1ccc(Cl)c(Cl)c1 (configuration not stated),i,i,i,i
COc1ccc(C(=O)NCCCCCCNC(=O)c2ccc(OC)cc2)cc1,i,i,i,i
NC(=Nc1ccccc1)Nc1ccccc1,i,i,-14*,i
CCN(CC)CCCNc1nc(SC)nc2sc3c(c12)CCN(C)C3,i,7.1*,x,i
Cc1ccc2nc(N(CCCN(C)C)C(=O)c3ccc(S(=O)(=O)N4CCCCCC4)cc3)sc2c1,-5.5*,i,i,i
Cc1nc(C(F)(F)F)c(C(=O)NC(=O)Nc2ccccc2)s1,i,i,i,i
COC(=O)c1sc(N2C(=O)C(O)=C(C(=O)c3ccc(C)o3)C2c2cccs2)nc1C (configuration not stated),-5.8*,i,i,i
CCOC(=O)c1cn(CC)c2cc(N3CCN(C)CC3)c(F)cc2c1=O,i,i,i,i
Cc1ccc(S(=O)(=O)Nc2nc(-c3ccc(F)cc3)cs2)cc1,i,i,i,i
O=C(CSc1ccc(Cl)cc1)N1CCC(c2nc3ccccc3s2)CC1,i,i,i,100*
Cc1ccc(SCCNC(=O)/C=C/c2ccccc2Cl)cc1,i,i,i,25*
Cc1ccc(-c2nc(=S)c3c(n2Cc2ccco2)CC(C)(C)OC3)cc1,i,12*,i,i
CNc1nc(-c2ccc3c(c2)CCN3C(=O)c2ccc(F)cc2)cs1,x,x,i,x
O=[N+]([O-])c1ccc(S(=O)(=O)NCCS(=O)(=O)N2CCN(c3ccccc3)CC2)cc1,i,i,-29*,i
CCOC(=O)N1CCc2c(sc(NC(=O)c3ccc(Cl)s3)c2C(N)=O)C1,i,i,x,100*
COC(=O)c1cc(C(=O)OC)cc(N2C(=O)CC(NNC(=O)c3ccccc3Br)C2=O)c1 (configuration not stated),i,i,i,i
CCN1C(N(C)CCc2c[nH]c3ccccc23)=N[C@@H](c2cccc(C(F)(F)F)c2)C(C(=O)OC)=C1C,x,x,i,x
CSc1nnc(N2C(=O)C(O)=C(C(=O)c3ccc(C)o3)C2c2ccc(C)cc2)s1 (configuration not stated),i,i,-4.8*,i
CC(C)Oc1ccc(C(=O)N2CCN(C(=O)c3ccco3)CC2)cc1,i,i,i,i
NS(=O)(=O)c1ccc(NCc2cc(Cl)ccc2OCc2ccc(F)cc2)cc1,i,i,i,25*
O=c1c(/C=N\NS(=O)(=O)c2ccccc2)coc2ccc(Cl)cc12,i,i,i,100*
CCN1CCCC1CNC(=O)C1CCN(Cc2nc(-c3cccc(Br)c3)oc2C)CC1 (configuration not stated),i,8.3*,i,i
Cc1cc2nc(NCCCO)n(CC(=O)c3cc(C(C)(C)C)c(O)c(C(C)(C)C)c3)c2cc1C,i,i,i,100*
SMILES,CHT block,CHT PAM,TMEM16A act,ANO1 block
O=C1COc2ccc(C(=O)COC(=O)c3ccc(F)cc3Cl)cc2N1,x,x,i,x
Cc1cnc(NC(=O)c2cc(-c3ccccc3)nn2-c2ccccc2)s1,x,x,i,x
O=C(CCc1nc(-c2ccccc2F)no1)Nc1ccc(Oc2ccccc2)cc1,i,i,i,100*
O=C(NN1C(=O)/C(=C/c2ccc(O)cc2)SC1=S)c1cccc(O)c1,-9.4*,i,i,i
CCOc1cc(CNCCc2ccc(S(N)(=O)=O)cc2)cc(Cl)c1OCc1ccccc1,i,i,i,25*
COc1cc(/C=C2\C(=N)N3N=CSC3=NC2=O)cc(Br)c1OC(=O)c1ccco1,i,i,-8.9*,i
CN(C)S(=O)(=O)c1cccc(-c2nnc(SCc3ccc4c(c3)OCCO4)o2)c1,i,i,-17*,i
Cc1cc(/C=N/NC(=O)c2ccccc2F)c(C)n1-c1ccccc1,-6.3*,i,i,i
Cc1cc(C(=O)OCC(=O)Nc2ccccc2C#N)c(C)o1,x,x,i,x
